Experimental findings from the supplement of paper PMC13380429 are described below.

The test system of assay [1] is Vero E6 infected with SARS-CoV-2. Kind of assay: morphology score (similarity to uninfected cells); higher = more like uninfected cells. The following applies: 24 h.
Assay [2] shares this test system. Kind of assay: SARS-CoV-2 infection rate relative to infected DMSO; higher = more infection, active = 60 or less. The following applies: 24 h.

With `COC1=C(OC)C(=O)C(CCCCCCCCCCO)=C(C)C1=O` [idebenone] (10 µM), in assay [1], the morphology score was -0.0056. In assay [2], the SARS-CoV-2 infection rate is 92.5% (inactive).

In assay [1], `COC(=O)C1=C(C)NC(C)=C(C(=O)NCCCN2CCC(c3ccccc3)(c3ccccc3)CC2)C1c1ccc([N+](=O)[O-])cc1` (stereo not given) (0.833333 µM) yielded a morphology score of 0.212. Further, in assay [2], the SARS-CoV-2 infection rate was 98.5% (inactive).

`COc1ccc2c(C)nc(Nc3nc(C)c(C)c(O)n3)nc2c1` [madrasin] (10 µM) showed a morphology score in assay [1] of 0.0439. Besides, in assay [2], the SARS-CoV-2 infection rate was 107% (inactive).

As to `C[C@]12C=CC(=O)C=C1CC[C@@H]1[C@@H]2C(=O)C[C@@]2(C)[C@H]1CC[C@]2(O)C(=O)CO` [prednisone] (10 µM), in assay [1], the morphology score was -0.177. For the same compound, in assay [2], the SARS-CoV-2 infection rate is 108% (inactive).

In turn, `O=C(O)CC/C=C\C[C@@H]1CO[C@H](c2ccccc2Cl)O[C@@H]1c1ccccc1O` (racemic) (10 µM) returned a morphology score in assay [1] of -0.000999. Moreover, the SARS-CoV-2 infection rate in assay [2] was 106% (inactive).

For `CN(C)CCOC(C)(c1ccccc1)c1ccccn1` (stereo not given) [doxylamine] (10 µM), in assay [1], the morphology score came out at 0.112. Besides, the SARS-CoV-2 infection rate in assay [2] was 96% (inactive).

For the compound `CC(SC(=O)c1cccs1)C(=O)NCC(=O)O` (stereo not given) [stepronin] (10 µM), in assay [1], the morphology score was -0.0157. Besides, the SARS-CoV-2 infection rate in assay [2] is 113% (inactive).

In assay [1], `Nc1nc(N)c2nc(-c3ccccc3)c(N)nc2n1` [triamterene] (0.833333 µM) yielded a morphology score of -0.174. Besides, the SARS-CoV-2 infection rate in assay [2] is 118% (inactive).

In turn, `CCOC(=O)c1c(CSc2ccccc2)n(C)c2cc(Br)c(O)c(CN(C)C)c12` [arbidol] (10 µM) displayed a morphology score in assay [1] of 0.126. In addition, the SARS-CoV-2 infection rate in assay [2] is 87.5% (inactive).

Regarding `CC(C)(O)CNc1nc(Nc2ccnc(C(F)(F)F)c2)nc(-c2cccc(C(F)(F)F)n2)n1` [enasidenib] (10 µM), the morphology score in assay [1] was 0.237. Besides, the SARS-CoV-2 infection rate in assay [2] was 100% (inactive).

In assay [1], `COc1ccc(Cn2ccc3ccc(C(=O)NO)cc32)cc1` (0.833333 µM) yielded a morphology score of 0.108. Moreover, in assay [2], the SARS-CoV-2 infection rate was 111% (inactive).

In turn, `C=CCc1cccc(/C=N/NC(=O)CN2CCN(Cc3ccccc3)CC2)c1O` (0.833333 µM) showed a morphology score in assay [1] of 0.152. In addition, the SARS-CoV-2 infection rate in assay [2] was 100% (inactive).

`C[C@]12CC[C@@H]3c4ccc(O)cc4C[C@@H](CCCCCCCCC[S+]([O-])CCCC(F)(F)C(F)(F)F)[C@H]3[C@@H]1CC[C@@H]2O` (stereo not given in full) [fulvestrant] (10 µM) displayed a morphology score in assay [1] of -0.187. Further, the SARS-CoV-2 infection rate in assay [2] is 110% (inactive).

`COc1ccc(-c2cc(=O)c3c(OC)c(OC)c(OC)c(OC)c3o2)cc1OC` [nobiletin] (10 µM) displayed a morphology score in assay [1] of 0.322. Further, the SARS-CoV-2 infection rate in assay [2] was 110% (inactive).

In the case of `CC/C=C\C/C=C\C/C=C\C/C=C\C/C=C\C/C=C\CCC(=O)OCC` [doconexent-ethyl-ester] (10 µM), the morphology score in assay [1] turned out to be 0.193. Further, the SARS-CoV-2 infection rate in assay [2] was 88.5% (inactive).

`CCOC(=O)C(=O)Nc1cccc(OC)c1C(N)=O` (10 µM): in assay [1], the morphology score was -0.179. For the same compound, the SARS-CoV-2 infection rate in assay [2] was 102% (inactive).

The compound `c1nc(CC2CCNCC2)c[nH]1` [immepip] (10 µM) yielded a morphology score in assay [1] of 0.0471. Moreover, in assay [2], the SARS-CoV-2 infection rate is 101% (inactive).

Consider `CCOC(=O)OC(C)OC1=C(C(=O)Nc2ccccn2)N(C)S(=O)(=O)c2ccccc21` (stereo not given) [ampiroxicam] (10 µM), for which the morphology score in assay [1] was -0.00273. In addition, the SARS-CoV-2 infection rate in assay [2] was 102% (inactive).

In assay [1], `CN(C)C(=O)C(=O)c1cn(C)c2cc(Cl)c(C(=O)N3CCC(Cc4ccc(F)cc4)CC3)cc12` (10 µM) displayed a morphology score of 0.323. In addition, the SARS-CoV-2 infection rate in assay [2] was 82% (inactive).

`CCOc1cc2ncc(C#N)c(Nc3ccc(F)c(Cl)c3)c2cc1NC(=O)/C=C/CN(C)C` [pelitinib] (10 µM): in assay [1], the morphology score is -0.188. For the same compound, the SARS-CoV-2 infection rate in assay [2] is 110% (inactive).

With `C[C@@H]1O[C@@H](O[C@H]2[C@H](Oc3cc(O)c4c(c3)O[C@H](c3ccc(O)cc3)CC4=O)O[C@H](CO)[C@@H](O)[C@@H]2O)[C@H](O)[C@H](O)[C@H]1O` [Naringin (Naringoside)] (10 µM), in assay [1], the morphology score was found to be 0.254. In addition, the SARS-CoV-2 infection rate in assay [2] was 106% (inactive).

Compound `N=C(N)c1cc2ccc(OC(=O)c3cccs3)cc2s1` (10 µM) yielded a morphology score in assay [1] of 0.578. In addition, in assay [2], the SARS-CoV-2 infection rate is 76% (inactive).

As to `CCOC(=O)c1ncc2[nH]c3ccc(OCc4ccccc4)cc3c2c1COC` (10 µM), the morphology score in assay [1] was -0.0675. In assay [2], the SARS-CoV-2 infection rate was 97.5% (inactive).

In the case of `C/C(=C(\CCOP(=O)(O)O)SC(=O)c1ccccc1)N(C=O)Cc1cnc(C)nc1N` [benfotiamine] (10 µM), the morphology score in assay [1] was -0.0264. Moreover, the SARS-CoV-2 infection rate in assay [2] was 112% (inactive).

Regarding `COc1cc(N)c(Cl)cc1C(=O)OCCN1CCCCC1` (10 µM), the morphology score in assay [1] is 0.128. In assay [2], the SARS-CoV-2 infection rate is 110% (inactive).

The compound `CC(C)N(CCC(=O)c1ccc2ccccc2c1)Cc1ccccc1` (10 µM) registered a morphology score in assay [1] of 0.0866. Besides, the SARS-CoV-2 infection rate in assay [2] was 104% (inactive).

In assay [1], `N#Cc1ccc(Oc2ccc3c(c2)COB3O)cc1` [crisaborole] (10 µM) had a morphology score of 0.0741. Moreover, in assay [2], the SARS-CoV-2 infection rate is 105% (inactive).

Turning to `CC(C)C[C@H](NC(=O)[C@@H](Cc1c[nH]c2ccccc12)NC(=O)[C@H](Cc1ccc(O)cc1)NC(=O)[C@H](CO)NC(=O)[C@H](Cc1c[nH]c2ccccc12)NC(=O)[C@H](Cc1c[nH]cn1)NC(=O)[C@@H]1CCC(=O)N1)C(=O)N[C@@H](CCCNC(=N)N)C(=O)N1CCC[C@H]1C(=O)NCC(N)=O` [triptorelin] (10 µM), the morphology score in assay [1] was -0.0195. Also, the SARS-CoV-2 infection rate in assay [2] is 110% (inactive).

Compound `Cc1cnc(C(=O)NCCc2ccc(S(=O)(=O)NC(=O)NC3CCCCC3)cc2)cn1` [glipizide] (10 µM) yielded a morphology score in assay [1] of 0.218. Moreover, in assay [2], the SARS-CoV-2 infection rate was 96% (inactive).

In turn, `NC(=O)N1C(=O)/C(=C(\O)c2cccs2)c2cc(Cl)ccc21` [tenidap] (10 µM) returned a morphology score in assay [1] of 0.0356. Also, the SARS-CoV-2 infection rate in assay [2] is 91% (inactive).

Compound `O=c1[nH]ccc2cc(OC3CCNCC3)ccc12` (10 µM) had a morphology score in assay [1] of 0.27. For the same compound, the SARS-CoV-2 infection rate in assay [2] is 110% (inactive).

`Cc1onc(O)c1C[C@@H](N)C(=O)O` (racemic) (10 µM) came in with a morphology score in assay [1] of 0.0374. In addition, the SARS-CoV-2 infection rate in assay [2] is 104% (inactive).

`COc1cc(N2CCC(N3CCN(C)CC3)CC2)ccc1Nc1ncnc(Nc2ccccc2S(=O)(=O)C(C)C)n1` (0.833333 µM) showed a morphology score in assay [1] of -0.0307. The SARS-CoV-2 infection rate in assay [2] is 71% (inactive).

As to `NCC(=O)O` (10 µM), the morphology score in assay [1] is 0.146. Further, in assay [2], the SARS-CoV-2 infection rate is 104% (inactive).

Regarding `CN1C(=O)N(c2cc(Cl)cc(Cl)c2)C(=O)[C@]12CN(c1ccc(C(=O)O)cn1)C[C@H]2c1ccc(C#N)cc1` (10 µM), the morphology score in assay [1] turned out to be 0.0204. The SARS-CoV-2 infection rate in assay [2] is 114% (inactive).

Regarding `CCCC[C@@]1(C2CCCC2)Cc2cc(OCCCC(=O)O)c(Cl)c(Cl)c2C1=O` (10 µM), the morphology score in assay [1] is -0.08. For the same compound, the SARS-CoV-2 infection rate in assay [2] was 92.5% (inactive).

Consider `Nc1ncnc2c1ncn2[C@@H]1O[C@H](CO)C[C@H]1O` [cordycepin] (10 µM), for which the morphology score in assay [1] is -0.1. The SARS-CoV-2 infection rate in assay [2] is 112% (inactive).

Turning to `CN1CCC(COc2cnc(-c3cccc(Cn4nc(-c5cccc(C#N)c5)ccc4=O)c3)nc2)CC1` (10 µM), in assay [1], the morphology score is 0.207. Moreover, in assay [2], the SARS-CoV-2 infection rate was 100% (inactive).

`O=C(Oc1ccccc1)c1ccccc1O` [phenyl-salicylate] (10 µM) had a morphology score in assay [1] of -0.0306. Moreover, in assay [2], the SARS-CoV-2 infection rate is 103% (inactive).

`O=c1n(CC2CO2)c(=O)n(CC2CO2)c(=O)n1CC1CO1` (stereo not given) [teroxirone] (10 µM) displayed a morphology score in assay [1] of -0.0418. In addition, the SARS-CoV-2 infection rate in assay [2] was 115% (inactive).
